Among all 69,000 compounds or so, about 2,600 (3.8%) were called active. This is one part of a sample in which actives are shown more often than they occur. Cut-off read from the data, not from the text of the source: active = activity change below about -70% (passing the limit was not always enough); inconclusive = no clear call, values can overlap the other calls.
Assay: T. gondii growth inhibition with IFN-gamma, primary screen, cell-based (AID 1259416);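 note: host cells are HeLa cells infected with Toxoplasma gondii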
Conditions: Toxoplasma gondii growth in IFN-gamma-treated host cells; stronger effect = lower value; concentration not given here

| Compound | activity change, negative = inhibition |
| --- | --- |
| COc1ccc2c3c(n(C)c2c1)[C@@H](CO)N(C)CC31CN(S(=O)(=O)c2cccs2)C1 | 36% (inactive) |
| COC(C)c1nncn1-c1cccc2ccccc12 (stereo not drawn) | -48.2% (inactive) |
| CC(=O)c1cnc2ccc(-c3cc(Cl)c(O)c(Cl)c3)nc2c1NC1CCC(CN(C)C)CC1 (stereo not drawn) | -75.6% (active) |
| Clc1ccc(Cn2ncc3c(NCc4cccnc4)ncnc32)cc1 | -81.5% (active) |
| Cc1nc(-c2cccnc2)sc1C(=O)N(CCN(C)C)Cc1ccc2c(c1)OCO2 | -47.1% (inactive) |
| COc1ccc(-c2nc(Cn3nnc(C(=O)Nc4ccccc4C)c3C)c(C)o2)c(OC)c1 | 32.4% (inactive) |
| CCC(NC(=O)CCNC(=O)c1ccccc1F)c1cccs1 (stereo not drawn) | 98.8% (inactive) |
| COc1ccccc1CNC(=O)c1c(O)c2cccnc2n(-c2ccccc2)c1=O | -37.8% (inactive) |
| CCc1c2c(nc3ccc(O)cc13)-c1cc3c(c(=O)n1C2)COC(=O)[C@]3(O)CC | -86.3% (active) |
| Cc1cc(Nc2cc(CN3CCOCC3)c3nc(C)c(Cc4ccc(Cl)cc4F)n3n2)n[nH]1 | -78.1% (active) |
| COC(=O)c1cc2n(n1)CCCN(C(=O)COc1ncnc3ccccc13)C2 | 2.6% (inactive) |
| CN(C)C(=O)NC[C@H]1CCC[C@]2(CCN(Cc3nccs3)C2)O1 | -40.2% (inactive) |
| COc1cccc(-c2nc3c(s2)CN(C(=O)Nc2ccc(C)c(F)c2)CC3)c1 | -89.9% (active) |
| CCC(C(=O)OC)N1CCOc2c(O)cc(-c3ccc(C)s3)cc2C1 (stereo not drawn) | -5% (inactive) |
| CC(C)CNC(=O)c1ccc2c(c1)C(c1ncn(C(C)C)n1)CN2C(=O)c1ccccc1 (stereo not drawn) | -46.3% (inactive) |
| COc1ccc(NC(=O)c2cccc(CN3C[C@@H](C)O[C@@H](C)C3)c2)cc1 | 26.7% (inactive) |
| CCN(CC)C(=O)[C@@H]1C[C@H](N)CN1C(=O)Cc1ccc(F)c(C)c1 | 3.3% (inactive) |
| CC(C)c1noc(C2CCCN(C(=O)c3cccc4ccnn34)C2)n1 (stereo not drawn) | 88% (inactive) |
| Cc1cc(-c2cc(C3CCN(C(=O)C4CC(=O)C4)C3)ccn2)ccc1F (stereo not drawn) | 14.5% (inactive) |
| Cc1ccc(C(=O)N2CCC3(CC2)C(=O)N(C)CCN3CC2CC2)cn1 | 1.05% (inactive) |

| Compound | activity change, negative = inhibition |
| --- | --- |
| COc1cc(-c2nc(CN3[C@@H]4CC[C@H]3CNC(=O)C4)c(C)o2)cc2c1OCO2 | -3.36% (inactive) |
| COc1cc(CN(C)Cc2ncccc2C)cc(OC)c1 | -4.74% (inactive) |
| C=CCN(Cc1ccccc1Cl)C(=O)c1ccc(CN(C)C)o1 | -46.3% (inactive) |
| COc1ccc2cc(-c3ccccc3NC(=O)CN)ccc2c1 | 70.1% (inactive) |
| CCCNS(=O)(=O)c1ccc(CCC(=O)N2CCCC2)cc1 | -8.43% (inactive) |
| Cc1ccc(C(=O)Nc2ccc(-c3nc(-c4ccc(C)cc4)co3)cc2)cc1 | 42.6% (inactive) |
| O=C(Cn1ncc2c(N3CCN(c4ccccc4)CC3)ncnc21)Nc1ccc(Cl)cc1 | -12.8% (inactive) |
| C/C=C/c1ccccc1[C@@H]1[C@@H](C#N)N(c2nc(CC)cs2)[C@@H]1CO | 1.59% (inactive) |
| Cc1ccsc1CN(CCCN1CCOCC1)CC1=Cc2ccccc2OC1 | 97.9% (inactive) |
| CNC[C@@H]1OCCCC[C@H](C)Oc2ccc(NS(=O)(=O)c3ccc(F)cc3)cc2C(=O)N([C@@H](C)CO)C[C@@H]1C | 41.1% (inactive) |
| Cc1noc(C)c1S(=O)(=O)Nc1cccc2c1O[C@H](CN(C)Cc1ccc(C(F)(F)F)cc1)[C@H](C)CN([C@@H](C)CO)C2=O | 25.4% (inactive) |
| COc1ccc(-c2nc3c(s2)CN(S(=O)(=O)c2ccc(C)cc2C)CC3)cc1OC | -101% (active) |
| Cc1ccc(CNC(=O)c2nc(Nc3ccc(C)cc3)c3ccccc3n2)cc1 | 40.8% (inactive) |
| O=C(c1cnccn1)N1CCC2(CC(=O)N(c3cccc(F)c3)C2)C1 (stereo not drawn) | -1.06% (inactive) |
| Cc1cc(C(=O)N2CCC3(CC2)CNC(=O)O3)c2ccc(F)cc2n1 | 0.544% (inactive) |
| COc1ccc(OC)c(C(=O)c2ccc(Cl)cc2)c1 | 36.6% (inactive) |
| Cn1ccnc1-c1ccc(N2CCCC(OCc3cccnc3)C2)nn1 (stereo not drawn) | -19% (inactive) |
| COCC#Cc1ccc([C@@H]2[C@@H](CO)N3CCCCN(C(=O)NC4CCCC4)C[C@H]23)cc1 | -18.5% (inactive) |
| CC(C)Oc1cccc(-c2csc(C(N)=O)c2)c1 | 65.6% (inactive) |
| CN1CCO[C@@H]2CN(C(=O)CC3Cc4ccccc4C3)C[C@@H]2C1 | 112% (inactive) |

| Compound | activity change, negative = inhibition |
| --- | --- |
| COc1cccc(-n2c(=O)c(C(=O)Nc3ccccc3F)c(O)c3cccnc32)c1 | 40% (inactive) |
| COc1ccccc1C(=O)Nc1ccc(N2CCN(C)CC2)cc1 | -6.5% (inactive) |
| COCc1ncc(CN2CCC(Cc3cccc(C(=O)O)c3)C2)cn1 (stereo not drawn) | 3.4% (inactive) |
| Cc1ccc(-c2cc(C(=O)Nc3ccc4c(c3)N(S(C)(=O)=O)CCC4)[nH]n2)cc1 | -78.5% (active) |
| Cc1ccc(NC(=O)NCC(c2cccnc2)c2c[nH]c3ccccc23)cc1F (stereo not drawn) | 41.3% (inactive) |
| Cc1cc(N2CCC(C(=O)Nc3nnc(-c4cccnc4)s3)CC2)n2ncnc2n1 | -5.63% (inactive) |
| Cc1cc(C)c2c(-n3cccc3)c(C(=O)c3ccc(Cl)cc3)sc2n1 | -91.8% (active) |
| COCC1CCN(c2nc(C(C)(C)C)nc3c2cnn3C)C1 (stereo not drawn) | -12.1% (inactive) |
| CN1C(=O)c2cc(NS(=O)(=O)c3ccccc3F)ccc2OC[C@@H]2O[C@@H](CC(=O)NC3Cc4ccccc4C3)CC[C@@H]21 | -28.5% (inactive) |
| O=C(Sc1cccs1)c1csc(C2COc3ccccc3O2)n1 (stereo not drawn) | -96.7% (active) |
| CN1CC[C@H](c2c(O)cc(O)c3c(=O)cc(-c4ccccc4Cl)oc23)[C@H](O)C1 | -76.7% (active) |
| CN(C)C(=O)N1CCc2ncnc(C3CCOC3)c2CC1 (stereo not drawn) | 1.98% (inactive) |
| C[C@@H]1CN([C@H](C)CO)C(=O)c2cc(NC(=O)NC3CCCCC3)ccc2O[C@@H](C)CCCCO[C@H]1CN(C)S(C)(=O)=O | -35.8% (inactive) |
| CCc1ccccc1NC(=O)Cn1ncc2c(N(CC)CC)ncnc21 | -34.2% (inactive) |
| N#C[C@H]1N[C@H](CO)[C@H]1c1ccc(-c2cccc(F)c2)cc1 | 17.8% (inactive) |
| CCN1CCN(c2nc(-c3ccc(OC)cc3)nc3ccccc23)CC1 | -47.8% (inactive) |
| COc1ccc(NS(=O)(=O)c2ccc(NC(=S)NC(=O)c3cccs3)cc2)nn1 | 1.98% (inactive) |
| C[C@H](CO)N1C[C@H](C)[C@@H](CN(C)Cc2ccc(C(F)(F)F)cc2)Oc2c(NC(=O)NC3CCCCC3)cccc2C1=O | -53.4% (inactive) |

— PubChem BioAssay AID1259416 (Broad Institute, 2018)
